The full data set covers some 7,900 targets. This sample favours those with a hit. About 0.6% of all pairs of compound and target were hits.
compound: C1=CC2=C(C=CC(=C2)/C=C\3/C(=O)NC(=NCC4=CC=CS4)S3)N=C1; assay: log2 fold change, soluble protein after heating vs DMSO (PISA); higher = thermal stabilisation; K562 cells, 10 uM, 30 min; active = over 0.2 and 3.5 SD of the protein, either way, in both replicates (recomputed)
Outline: (§1)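 K562 cells at 2×10^6 cells/mL were exposed to 10 μM compound for 30 min, then aliquots were heated for 3 min across 48°C-58°C, pooled, and extracted in PBS containing 0.5% NP-40 at 4°C. The supernatant after 21,000xg for 90 min was taken as soluble protein and measured by TMTpro 16plex LC-MS/MS with channel sums equalised. Thermal stability is reported relative to control samples, with values from duplicates. Fold changes are given on a log2 scale.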

Chain of UniProt Q9NYB0 (Q9NYB0 whole entry, looked up): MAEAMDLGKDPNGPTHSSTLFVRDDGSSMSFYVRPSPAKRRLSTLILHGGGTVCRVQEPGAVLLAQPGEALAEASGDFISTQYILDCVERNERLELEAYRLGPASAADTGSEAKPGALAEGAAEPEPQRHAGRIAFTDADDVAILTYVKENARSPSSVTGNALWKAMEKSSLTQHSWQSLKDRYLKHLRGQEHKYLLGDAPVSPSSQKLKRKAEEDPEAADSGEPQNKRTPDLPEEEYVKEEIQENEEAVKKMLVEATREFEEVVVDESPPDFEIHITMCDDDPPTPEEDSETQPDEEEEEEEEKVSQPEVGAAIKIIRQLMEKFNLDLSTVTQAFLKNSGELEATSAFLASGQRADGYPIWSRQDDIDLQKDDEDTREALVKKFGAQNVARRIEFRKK
Chain of UniProt Q8WU79 (Q8WU79 whole entry, looked up): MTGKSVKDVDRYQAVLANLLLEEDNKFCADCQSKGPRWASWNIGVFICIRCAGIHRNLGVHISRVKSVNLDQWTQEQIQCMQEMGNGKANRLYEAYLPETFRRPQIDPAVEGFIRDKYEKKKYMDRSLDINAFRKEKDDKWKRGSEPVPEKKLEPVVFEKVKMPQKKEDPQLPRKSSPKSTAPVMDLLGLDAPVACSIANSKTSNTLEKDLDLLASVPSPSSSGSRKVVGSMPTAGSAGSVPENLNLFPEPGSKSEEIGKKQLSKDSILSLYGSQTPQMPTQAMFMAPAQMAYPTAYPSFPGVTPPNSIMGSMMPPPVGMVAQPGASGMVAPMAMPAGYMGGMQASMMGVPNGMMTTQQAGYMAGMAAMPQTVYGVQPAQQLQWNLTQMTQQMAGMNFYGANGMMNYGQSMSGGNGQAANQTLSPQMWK
Chain of UniProt Q9Y5X3 (Q9Y5X3 whole entry, looked up): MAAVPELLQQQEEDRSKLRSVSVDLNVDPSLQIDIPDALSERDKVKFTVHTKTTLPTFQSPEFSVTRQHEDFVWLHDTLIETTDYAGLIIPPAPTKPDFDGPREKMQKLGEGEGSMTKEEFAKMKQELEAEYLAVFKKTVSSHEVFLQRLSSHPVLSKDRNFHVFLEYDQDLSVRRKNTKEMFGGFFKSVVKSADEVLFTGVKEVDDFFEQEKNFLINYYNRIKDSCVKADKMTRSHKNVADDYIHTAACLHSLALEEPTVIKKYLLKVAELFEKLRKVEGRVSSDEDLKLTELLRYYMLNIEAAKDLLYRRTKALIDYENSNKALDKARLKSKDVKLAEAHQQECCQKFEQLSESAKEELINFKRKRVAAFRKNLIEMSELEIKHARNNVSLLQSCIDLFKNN
Chain of UniProt O00506 (O00506 whole entry, looked up): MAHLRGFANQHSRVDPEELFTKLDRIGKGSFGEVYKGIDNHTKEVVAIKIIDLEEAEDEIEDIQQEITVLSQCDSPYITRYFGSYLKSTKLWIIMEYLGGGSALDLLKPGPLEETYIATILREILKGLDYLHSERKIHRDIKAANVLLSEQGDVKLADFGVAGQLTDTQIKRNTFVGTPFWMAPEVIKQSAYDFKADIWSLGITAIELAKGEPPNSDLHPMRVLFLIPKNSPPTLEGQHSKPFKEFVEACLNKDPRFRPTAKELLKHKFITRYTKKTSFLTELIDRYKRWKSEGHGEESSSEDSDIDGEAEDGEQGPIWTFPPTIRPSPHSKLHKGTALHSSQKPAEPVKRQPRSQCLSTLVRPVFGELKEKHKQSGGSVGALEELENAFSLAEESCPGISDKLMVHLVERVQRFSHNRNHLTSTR
Chain of UniProt Q9NUY8 (Q9NUY8 whole entry, looked up): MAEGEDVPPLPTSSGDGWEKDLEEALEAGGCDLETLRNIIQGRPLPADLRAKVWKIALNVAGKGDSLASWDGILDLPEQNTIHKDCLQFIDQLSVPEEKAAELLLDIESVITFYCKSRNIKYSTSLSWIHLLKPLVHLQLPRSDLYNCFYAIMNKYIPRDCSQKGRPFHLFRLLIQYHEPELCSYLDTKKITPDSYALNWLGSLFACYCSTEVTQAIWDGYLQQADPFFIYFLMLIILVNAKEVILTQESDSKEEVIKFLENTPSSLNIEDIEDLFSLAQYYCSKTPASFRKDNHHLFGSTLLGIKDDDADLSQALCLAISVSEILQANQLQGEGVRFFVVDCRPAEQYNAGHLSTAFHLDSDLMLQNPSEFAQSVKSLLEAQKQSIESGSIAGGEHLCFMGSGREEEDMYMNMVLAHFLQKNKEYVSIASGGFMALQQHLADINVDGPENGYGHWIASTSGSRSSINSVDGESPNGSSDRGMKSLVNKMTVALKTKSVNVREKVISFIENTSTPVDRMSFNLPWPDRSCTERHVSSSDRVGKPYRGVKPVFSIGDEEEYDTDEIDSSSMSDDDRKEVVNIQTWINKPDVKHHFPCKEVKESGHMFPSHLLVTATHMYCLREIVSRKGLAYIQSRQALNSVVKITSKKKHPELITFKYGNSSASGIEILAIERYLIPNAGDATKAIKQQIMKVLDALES
Chain of UniProt Q9Y5M8 (Q9Y5M8 whole entry, looked up): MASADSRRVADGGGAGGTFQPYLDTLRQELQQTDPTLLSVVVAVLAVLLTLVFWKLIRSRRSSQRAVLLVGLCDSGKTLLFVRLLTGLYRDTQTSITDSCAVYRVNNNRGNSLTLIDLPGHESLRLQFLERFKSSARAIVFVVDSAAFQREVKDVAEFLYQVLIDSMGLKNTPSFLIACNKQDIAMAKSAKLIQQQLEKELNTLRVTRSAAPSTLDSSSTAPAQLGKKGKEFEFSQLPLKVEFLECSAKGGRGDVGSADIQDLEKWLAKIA
Chain of UniProt Q8IY18 (Q8IY18 whole entry, looked up): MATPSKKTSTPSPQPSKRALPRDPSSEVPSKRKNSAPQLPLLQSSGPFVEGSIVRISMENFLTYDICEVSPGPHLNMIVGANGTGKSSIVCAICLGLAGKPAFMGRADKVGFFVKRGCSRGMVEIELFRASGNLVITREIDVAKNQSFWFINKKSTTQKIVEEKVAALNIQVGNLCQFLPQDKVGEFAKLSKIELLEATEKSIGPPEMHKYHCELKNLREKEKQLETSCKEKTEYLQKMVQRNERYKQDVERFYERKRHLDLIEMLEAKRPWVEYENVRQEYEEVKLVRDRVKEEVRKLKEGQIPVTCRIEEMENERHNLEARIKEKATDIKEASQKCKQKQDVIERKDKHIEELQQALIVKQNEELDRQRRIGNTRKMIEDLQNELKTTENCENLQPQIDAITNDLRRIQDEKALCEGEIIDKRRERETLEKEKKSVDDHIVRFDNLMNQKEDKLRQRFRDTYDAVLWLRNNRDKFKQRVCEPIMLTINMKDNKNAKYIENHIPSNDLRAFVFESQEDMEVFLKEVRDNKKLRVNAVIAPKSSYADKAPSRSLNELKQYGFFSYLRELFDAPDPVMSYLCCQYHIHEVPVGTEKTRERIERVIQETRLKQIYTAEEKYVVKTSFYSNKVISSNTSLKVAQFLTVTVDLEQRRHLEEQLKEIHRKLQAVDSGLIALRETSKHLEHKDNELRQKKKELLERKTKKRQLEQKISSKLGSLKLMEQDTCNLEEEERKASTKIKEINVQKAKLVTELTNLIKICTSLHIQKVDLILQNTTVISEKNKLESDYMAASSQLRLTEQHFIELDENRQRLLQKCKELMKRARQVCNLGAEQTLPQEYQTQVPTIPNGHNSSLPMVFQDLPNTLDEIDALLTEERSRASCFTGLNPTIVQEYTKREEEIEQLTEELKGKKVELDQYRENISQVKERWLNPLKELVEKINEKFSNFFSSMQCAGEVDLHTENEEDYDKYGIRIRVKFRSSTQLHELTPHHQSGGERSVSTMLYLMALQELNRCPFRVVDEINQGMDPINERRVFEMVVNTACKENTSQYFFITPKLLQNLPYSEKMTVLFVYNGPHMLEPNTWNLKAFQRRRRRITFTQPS
Chain of UniProt Q8NEW0 (Q8NEW0 whole entry, looked up): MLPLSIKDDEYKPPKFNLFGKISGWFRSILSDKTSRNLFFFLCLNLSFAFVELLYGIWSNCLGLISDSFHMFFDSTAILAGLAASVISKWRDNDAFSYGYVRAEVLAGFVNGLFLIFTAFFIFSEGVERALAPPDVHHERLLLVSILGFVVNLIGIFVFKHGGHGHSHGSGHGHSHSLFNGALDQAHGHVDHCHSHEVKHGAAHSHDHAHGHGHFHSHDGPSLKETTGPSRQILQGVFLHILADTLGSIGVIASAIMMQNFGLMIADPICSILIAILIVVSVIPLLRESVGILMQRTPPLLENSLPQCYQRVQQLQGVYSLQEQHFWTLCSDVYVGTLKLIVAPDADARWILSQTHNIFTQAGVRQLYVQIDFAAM
Chain of UniProt Q8WUH2 (Q8WUH2 whole entry, looked up): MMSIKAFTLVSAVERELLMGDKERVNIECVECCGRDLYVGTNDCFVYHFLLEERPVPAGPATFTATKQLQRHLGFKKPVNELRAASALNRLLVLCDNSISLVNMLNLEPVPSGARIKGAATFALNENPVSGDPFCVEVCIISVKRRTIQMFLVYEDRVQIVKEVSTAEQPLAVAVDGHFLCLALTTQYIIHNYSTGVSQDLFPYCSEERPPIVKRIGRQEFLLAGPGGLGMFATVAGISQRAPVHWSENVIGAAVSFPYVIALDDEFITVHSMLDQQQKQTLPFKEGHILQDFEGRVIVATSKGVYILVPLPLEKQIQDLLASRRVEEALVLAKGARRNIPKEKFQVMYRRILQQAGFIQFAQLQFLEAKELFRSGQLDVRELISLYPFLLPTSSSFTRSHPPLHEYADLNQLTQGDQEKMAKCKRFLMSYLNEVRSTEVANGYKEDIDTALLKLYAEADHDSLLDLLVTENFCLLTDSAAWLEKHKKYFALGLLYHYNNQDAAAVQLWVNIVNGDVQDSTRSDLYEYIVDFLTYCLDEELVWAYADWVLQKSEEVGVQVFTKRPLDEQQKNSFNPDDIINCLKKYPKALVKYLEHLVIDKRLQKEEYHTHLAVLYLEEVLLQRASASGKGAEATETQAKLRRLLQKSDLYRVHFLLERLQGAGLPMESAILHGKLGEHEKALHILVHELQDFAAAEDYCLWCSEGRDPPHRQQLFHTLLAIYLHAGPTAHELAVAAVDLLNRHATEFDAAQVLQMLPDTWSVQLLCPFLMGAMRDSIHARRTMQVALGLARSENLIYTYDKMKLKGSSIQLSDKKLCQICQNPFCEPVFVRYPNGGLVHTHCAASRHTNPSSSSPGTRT

log2 fold change, inactive:
TBC1D23 (UniProt Q9NUY8) 0.071
SMAP2 (UniProt Q8WU79) -0.029
SNX5 (UniProt Q9Y5X3) 0.057
SNX9 (UniProt Q9Y5X1) 0.004
SRPRB (UniProt Q9Y5M8) 0.045
TANGO6 (UniProt Q9C0B7) -0.001
TGFBRAP1 (UniProt Q8WUH2) 0.084
TANK (UniProt Q92844) 0.002
TBRG4 (UniProt Q969Z0) 0.063
TERF2IP (UniProt Q9NYB0) 0.022
STK25 (UniProt O00506) 0.021
SLC27A4 (UniProt Q6P1M0) 0.082
SMC5 (UniProt Q8IY18) 0.014
SLC30A7 (UniProt Q8NEW0) -0.086

compound: C1=CC2=NC=CN=C2C=C1/C=C/3\C(=O)NC(=O)S3; assay: as above
Outline: as §1

log2 fold change, inactive:
TIMM13 (UniProt Q9Y5L4) 0.111
SLC25A38 (UniProt Q96DW6) 0.054
SMARCA5 (UniProt O60264) 0.078
TEX30 (UniProt Q5JUR7) 0.025
SMG1 (UniProt Q96Q15) 0
SNRPD3 (UniProt P62318) 0.079
SUPT5H (UniProt O00267) 0.021
SPAST (UniProt Q9UBP0) 0.028
TBCD (UniProt Q9BTW9) 0.029
SMAP (UniProt O00193) 0.073
SPR (UniProt P35270) 0.016
TAOK3 (UniProt Q9H2K8) 0.018
SP3 (UniProt Q02447) -0.051
STOM (UniProt P27105) 0.04
TJP1 (UniProt Q07157) -0.135
SLC30A10 (UniProt Q6XR72) 0.008
SPCS2 (UniProt Q15005) 0.029
TM9SF4 (UniProt Q92544) -0.002
STAT5B (UniProt P51692) -0.013
SRSF10 (UniProt O75494) 0.048
SNX12 isoform 1 (UniProt Q9UMY4) -0.01
TBC1D15 isoform 3 (UniProt Q8TC07) 0.067
SYMPK (UniProt Q92797) 0.033
TBC1D23 (UniProt Q9NUY8) 0.021
SMAP2 (UniProt Q8WU79) 0.019
SNX5 (UniProt Q9Y5X3) -0.024
SNX9 (UniProt Q9Y5X1) 0.014
SRPRB (UniProt Q9Y5M8) -0.036
TANGO6 (UniProt Q9C0B7) 0.057
TGFBRAP1 (UniProt Q8WUH2) 0.062
TANK (UniProt Q92844) 0.053
TBRG4 (UniProt Q969Z0) -0.056
TERF2IP (UniProt Q9NYB0) 0.049
STK25 (UniProt O00506) 0.041
SLC27A4 (UniProt Q6P1M0) -0.02
SMC5 (UniProt Q8IY18) 0.005
SLC30A7 (UniProt Q8NEW0) 0.077

Reference: the supplement of paper PMC10849652
